Consider 40 compounds from PubChem BioAssay (NCATS).

Inconclusive results are not listed. Values without a mark were called inactive. Activity calls are given as the source filed them. Calls come from the whole dose curve; as a rule, active = well fitted curve in the direction sought with a large enough effect; inconclusive = small, poorly fitted or top-dose-only effect, or another doubt; inactive = no such curve, though single readings can be large; an effect the other way counts as inactive or inconclusive.
Potency is the fitted concentration of half-maximal effect.

The nature of one experiment: Viability qHTS for spleen associated tyrosine kinase inhibitor (SYKi) drug resistant MV4-11 cells (AID 1963824). Note: nearly all actives have a fitted effect of over 35% in size. The settings on record: SYKi-resistant MV4-11 viability, CellTiter-Glo, 72 h; series mostly up to 45 µM. In outline: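 CellTiter-Glo luminescence, read 10 min after reagent addition, reports viability after a 72 hr compound exposure. Cells are an MV4-11 line made resistant to SYK inhibition, seeded at 500 per well onto compound-containing plates.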
Turning to `CC(C)(C)NCC(O)COc1cccc2c1CCCC2=O` (configuration not stated), the Potency entry is “inactive”.

For the compound `COc1ccc(Sc2ccc(NC(=O)c3ccccc3Cl)cc2C#N)cc1`, the Potency is 25.9 µM (active). On the same count and under the same terms, to `C[C@H]1CO[C@@H]2Cn3cc(C(=O)NCc4ccc(F)cc4F)c(=O)c(O)c3C(=O)N12` belongs 7.31 µM (active); to `C[C@]12C=CC(=O)C=C1CC[C@@H]1[C@@H]2[C@@H](O)C[C@@]2(C)[C@H]1CC[C@]2(O)C(=O)COC(=O)CCC(=O)O`, “inactive”. Still for that read-out and setting: to `O=C(c1ccc(Cl)c([N+](=O)[O-])c1)N1CCN(c2ccccc2F)CC1` belongs 18.4 µM (active).

With `Nc1ccc(C(=O)Nc2ccccc2N)cc1`, the Potency is 7.5 µM (active). Consider `CN1CCc2cc(Cl)c(O)cc2[C@@H](c2cccc3c2OCC3)C1`, for which the Potency is 11.6 µM (active).

The next experiment in a line: Cellular viability qHTS for adrenocortical cancer (ACC) cell line SW-13 (AID 1963989).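 For activity (max response): cells grown in serum-free medium with ITS supplement; % is set by controls: 0 for no effect and ±100 for the full control effect.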 Note: nearly all actives have a fitted effect of over 65% in size. Particulars: SW-13 ACC cells viability, CellTiter-Glo, 48 h; activity (max response): stronger effect = lower value. In outline:
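Luminescent ATP read-out (CellTiter-Glo, 20 min at room temperature) measured metabolically competent SW-13 cells after 48 h compound treatment. Final concentrations spanned up to 46 uM; bortezomib served as positive control.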
As to `COc1cc2c3cc1Oc1cc(ccc1O)C[C@@H]1c4c(cc(OC)c(O)c4Oc4ccc(cc4)C[C@@H]3N(C)CC2)CC[N+]1(C)C`, the activity (max response) was -1.9%. On to `CCn1cc(C(=O)O)c(=O)c2cnc(N3CCNCC3)nc21`, for which the activity (max response) is 3.41%.

With `CCCCCCCCCCC(CO)CCCCCCCC` (configuration not stated), the activity (max response) is 0.379%.

On to `CC[N+](C)(CC)CCOC(=O)C1c2ccccc2Oc2ccccc21`, for which the activity (max response) is -11.3%. Regarding `Nc1nc2ncc(CNc3ccc(C(=O)N[C@@H](CCC(=O)O)C(=O)O)cc3)nc2c(=O)[nH]1`, the activity (max response) was 12.3%. As to `CCOc1cc(OCC)c(C(=O)CCC(=O)O)cc1OCC`, the activity (max response) was 6%. For the compound `CCN1CCN(Cc2ccc(NC(=O)Nc3ccc(Oc4cc(NC)ncn4)cc3)cc2C(F)(F)F)CC1`, the Potency is 3.98 µM (active). On to `NC(CO)(CO)CO`, for which the activity (max response) was 12.7%. The same measure, in the same setting: under `CC(CC(C#N)(c1ccccc1)C(C)C)N(C)C` (configuration not stated) stands 3.72%; under `O=C(O)c1ccccn1`, 1.31%; under `CC(=O)Nc1ncc([N+](=O)[O-])s1`, 10.5%. Still for that read-out and setting: under `CCOC(=O)C(=O)CCCCCCl` stands 1.38%; under `C[C@@H](c1ncncc1F)C(O)(Cn1cncn1)c1ccc(F)cc1F` (some centres not stated), 2.11%. Still for that read-out and setting: under `CN(C)CCN1CCN(c2cccc(Cl)c2)C1=O` stands 10.1%. As for `OC1(c2ccc(Cl)cc2)CCNCC1`, the activity (max response) was 11.1%. As to `Cc1cc(=O)oc2cc(O[C@@H]3SC[C@@H](O)[C@H](O)[C@H]3O)ccc12`, the activity (max response) was 12.3%. The same measure, in the same setting: under `C[C@H](NC(CCc1ccccc1)C(=O)O)C(=O)N1CCC[C@H]1C(=O)O` (some centres not stated) stands 8.08%; under `CCCCC(O)/C=C(C)/C=C/C=C/C(=O)N1CCCC1=O` (configuration not stated), 10.5%; under `CCc1cc(Cl)c(OC)c(C(=O)NC[C@@H]2CCCN2CC)c1O`, -13.7%. Still for that read-out and setting: to `CCc1cccc(CC)c1NC(=O)CN(CC(=O)O)CC(=O)O` belongs 1.3%. Same read-out and setting: under `CN1C(=O)CC(c2ccccc2)C1=O` (configuration not stated) stands 5.01%; under `Cc1cccc(C)c1NC(=O)CC12CCCN1CCC2`, 1.71%; under `O=C(/C=C/c1ccc(O)c(O)c1)O[C@@H]1C[C@@](OC(=O)/C=C/c2ccc(O)c(O)c2)(C(=O)O)C[C@@H](O)[C@@H]1O`, 4.38%. In the case of `CC1CN(c2cc3c(cc2F)c(=O)c(C(=O)O)cn3-c2ccc(F)cc2F)CCN1` (configuration not stated), the activity (max response) was -5.86%. Consider `O=C1Nc2cc(Cl)ccc2Oc2ccccc21`, for which the activity (max response) is -3.37%. Same read-out and setting: under `CC(C)(CO)[C@@H](O)C(=O)NCCCO` stands 15.4%. In the case of `COc1cc(N2CCC(N3CCN(C)CC3)CC2)ccc1Nc1ncnc(Nc2ccccc2S(=O)(=O)C(C)C)n1`, the Potency is 11.2 µM (active).

A short description of another experiment: Cellular viability qHTS for adrenocortical cancer (ACC) cell line NCI-H295R (AID 1963990).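 For activity change, negative = viability loss: 0% = DMSO only wells and -100% = full killing with cytotoxic reference compound.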 Note: nearly all actives have a fitted effect of over 60% in size. The settings on record: CellTiter-Glo ATP luminescence, 48 h; series mostly up to 46.1 µM. In outline:
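IC50 and maximal efficacy derive from four-parameter logistic modelling of titration curves, with reads scaled between DMSO-only wells (0%) and doxorubicin hydrochloride (100% inhibition). Compounds spanned up to 46 uM over 48 h.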
Background: In qHTS, concentration-response curves come from the screen itself.
On to `COc1cc2c3cc1Oc1cc(ccc1O)C[C@@H]1c4c(cc(OC)c(O)c4Oc4ccc(cc4)C[C@@H]3N(C)CC2)CC[N+]1(C)C`, for which the Potency entry was “inactive”. Take `CCn1cc(C(=O)O)c(=O)c2cnc(N3CCNCC3)nc21`: the Potency result was “inactive”. Still for that read-out and setting: to `CCCCCCCCCCC(CO)CCCCCCCC` (configuration not stated) belongs “inactive”; to `CC[N+](C)(CC)CCOC(=O)C1c2ccccc2Oc2ccccc21`, “inactive”; to `Nc1nc2ncc(CNc3ccc(C(=O)N[C@@H](CCC(=O)O)C(=O)O)cc3)nc2c(=O)[nH]1`, “inactive”.

Regarding `CCOc1cc(OCC)c(C(=O)CCC(=O)O)cc1OCC`, the Potency entry was “inactive”. The same measure, in the same setting: to `Cc1c(C(C)C)c(=O)n(-c2ccccc2)n1C` belongs “inactive”; to `CCN1CCN(Cc2ccc(NC(=O)Nc3ccc(Oc4cc(NC)ncn4)cc3)cc2C(F)(F)F)CC1`, 10 µM (active). On the same count and under the same terms, under `NC(CO)(CO)CO` stands “inactive”. The same measure, in the same setting: to `CN(C)[C@@H]1C(=O)C(C(N)=O)=C(O)[C@@]2(O)C(=O)C3=C(O)c4c(O)cccc4C[C@H]3C[C@@H]12` belongs “inactive”; to `CC(CC(C#N)(c1ccccc1)C(C)C)N(C)C` (configuration not stated), “inactive”. As for `O=C(O)c1ccc[n+]([O-])c1`, the Potency result is “inactive”.

Consider `O=C(O)c1ccccn1`, for which the Potency entry was “inactive”. On the same count and under the same terms, under `CC(=O)Nc1ncc([N+](=O)[O-])s1` stands “inactive”; under `CCOC(=O)C(=O)CCCCCCl`, “inactive”; under `C[C@@H](c1ncncc1F)C(O)(Cn1cncn1)c1ccc(F)cc1F` (some centres not stated), “inactive”. The same measure, in the same setting: under `CN(C)CCN1CCN(c2cccc(Cl)c2)C1=O` stands “inactive”; under `OC1(c2ccccc2)CCNCC1`, “inactive”; under `OC1(c2ccc(Cl)cc2)CCNCC1`, “inactive”. Consider `Cc1cc(=O)oc2cc(O[C@@H]3SC[C@@H](O)[C@H](O)[C@H]3O)ccc12`, for which the Potency entry is “inactive”. With `CC(C)c1cc2c(cc1S(=O)(=O)O)[C@@]1(C)CCC[C@@](C)(C(=O)O)[C@@H]1CC2`, the Potency entry is “inactive”.

On to `C[C@H](NC(CCc1ccccc1)C(=O)O)C(=O)N1CCC[C@H]1C(=O)O` (some centres not stated), for which the Potency entry is “inactive”. For the compound `N#CSCC(=O)O`, the Potency entry is “inactive”. On to `CCCCC(O)/C=C(C)/C=C/C=C/C(=O)N1CCCC1=O` (configuration not stated), for which the Potency entry was “inactive”.

`CCc1cc(Cl)c(OC)c(C(=O)NC[C@@H]2CCCN2CC)c1O`: the Potency entry is “inactive”. Same read-out and setting: to `CCc1cccc(CC)c1NC(=O)CN(CC(=O)O)CC(=O)O` belongs “inactive”; to `CN1C(=O)CC(c2ccccc2)C1=O` (configuration not stated), “inactive”; to `Cc1cccc(C)c1NC(=O)CC12CCCN1CCC2`, “inactive”. Still for that read-out and setting: under `O=C(/C=C/c1ccc(O)c(O)c1)O[C@@H]1C[C@@](OC(=O)/C=C/c2ccc(O)c(O)c2)(C(=O)O)C[C@@H](O)[C@@H]1O` stands “inactive”. For `CC1CN(c2cc3c(cc2F)c(=O)c(C(=O)O)cn3-c2ccc(F)cc2F)CCN1` (configuration not stated), the activity change, negative = viability loss is 1.32% [at 3.81 µM]. For the compound `O=C1Nc2cc(Cl)ccc2Oc2ccccc21`, the Potency entry was “inactive”. Regarding `CC(C)(CO)[C@@H](O)C(=O)NCCCO`, the Potency result is “inactive”. The same measure, in the same setting: to `COc1cc(N2CCC(N3CCN(C)CC3)CC2)ccc1Nc1ncnc(Nc2ccccc2S(=O)(=O)C(C)C)n1` belongs 8.91 µM (active).
